From PubChem BioAssay (Tox21) come the findings set out here.

The nature of experiment [1]: A CellTox Green Cytotoxicity Assay to monitor cytotoxicity in HEK293 cells - 32 hour (AID 1224881). Further: nearly all actives have a fitted effect of over 40% in size. The method, boiled down: (§1)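 HEK293 cells, 600/well, were preincubated 5 hours and then exposed to compounds at 37 C for up to 40 hours. A cell-impermeant cyanine dye staining dead-cell DNA was read by fluorescence at 0, 8, 16, 24, 32 and 40 h time points.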
Experiment [2] is described as follows: A CellTox Green Cytotoxicity Assay to monitor cytotoxicity in HepG2 cells - 0 hour (AID 1224882). Further: nearly all actives have a fitted effect of over 35% in size. The method, boiled down: (§2)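 HepG2 cells, 600/well, preincubated 5 h with CellTox Green dye, then exposed to Tox21 compounds in DMSO at 37 C for up to 40 h. Dead-cell DNA fluorescence read at the indicated time point.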
Experiment [3] in a line: A CellTox Green Cytotoxicity Assay to monitor cytotoxicity in HepG2 cells - 32 hour (AID 1224883). Further: nearly all actives have a fitted effect of over 50% in size. Further: potency means the concentration at half of the fitted maximal effect. The method, boiled down:
as §2

Experiment [4] is described as follows: A CellTox Green Cytotoxicity Assay to monitor cytotoxicity in HEK293 cells - 8 hour (AID 1224884). Further: nearly all actives have a fitted effect of over 35% in size. Summed up: as §1
A short description of experiment [5]: qHTS RealTime-Glo MT Cell Viability Assay in HepG2 cells - 16 hour (AID 1224885). Further: nearly all actives have a fitted effect of over 50% in size. The method, boiled down:
(§3)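 Cell number in HepG2 cultures estimated from NanoLuc luminescence generated by metabolic reduction of a prosubstrate by living cells. The homogeneous, nonlytic format allowed repeated reads at 0, 8, 16, 24, 32 and 40 h of compound exposure.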
(In general: In qHTS, concentration-response curves come from the screen itself.)

Experiment [6] is described as follows: qHTS RealTime-Glo MT Cell Viability Assay in HEK293 cells - 24 hour (AID 1224886). Further: top concentration of the series differs between compounds; nearly all actives have a fitted effect of over 50% in size. The method, boiled down: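 Homogeneous bioluminescent viability format in HEK293 cells (600 cells/well). Following 5 h at 37 C/5% CO2, 23 nL compound was pintooled; the signal was measured repeatedly during 40 h incubation.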
Experiment [7] in a line: qHTS RealTime-Glo MT Cell Viability Assay in HEK293 cells - 8 hour (AID 1224887). Further: top concentration of the series differs between compounds; nearly all actives have a fitted effect of over 50% in size. The method, boiled down: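 600 cells/well were plated with the nonlytic NanoLuc/prosubstrate reagent, pre-incubated 5 h, then given 23 nL of compound in DMSO. Incubation at 37 C for 40 h, with luminescence from viable-cell-reduced substrate read repeatedly from 0 h.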
The nature of experiment [8]: A CellTox Green Cytotoxicity Assay to monitor cytotoxicity in HEK293 cells - 16 hour (AID 1224888). Further: nearly all actives have a fitted effect of over 35% in size. The method, boiled down:
as §1

The nature of experiment [9]: qHTS RealTime-Glo MT Cell Viability Assay in HepG2 cells - 0 hour (AID 1224889). Further: nearly all actives have a fitted effect of over 50% in size. Summed up:
as §3

Experiment [10] is described as follows: A CellTox Green Cytotoxicity Assay to monitor cytotoxicity in HepG2 cells - 8 hour (AID 1224890). Further: nearly all actives have a fitted effect of over 45% in size. The method, boiled down: as §2

Structures are written as SMILES. A number with no mark means an inactive call. Records with an inconclusive call do not appear. Calls of active or inactive are those of the source. The call rests on the fitted dose curve; in most records, active means well fitted curve in the direction sought with a large enough effect in the repeat runs; inconclusive means weak or mixed curves; inactive means no such curve, though single readings can be large; an effect the other way counts as inactive or inconclusive.
On the % scale 0 is the no-effect control and ±100 the full control effect.

Regarding `CC(C)(C)C(=O)C(Oc1ccc(Cl)cc1)n1ccnc1` (stereo not given), the Potency entry in experiment [1], in experiment [2], in experiment [3], in [4], in [5] and in [6] was “inactive” each time. The Potency result in [7], in experiment [8], in experiment [9] and in [10] was “inactive” each time.
`Brc1cc(-c2ccc(Br)c(Br)c2Br)cc(Br)c1Br`: the Potency entry in experiment [1], in experiment [2], in experiment [3], in [4], in experiment [5] and in experiment [6] was “inactive” in each case. For the same molecule, the Potency entry in experiment [7], in experiment [8], in experiment [9] and in [10] was “inactive” each time.
Turning to `O=C1OCCN1/N=C/c1ccc([N+](=O)[O-])o1`, the Potency result in experiment [1], in experiment [2], in [3], in experiment [4], in experiment [5] and in experiment [6] was “inactive” throughout. Also, the Potency entry in [7], in experiment [8], in experiment [9] and in [10] was “inactive” in each case.
In the case of `CCCCCCCCCCCCCCCCBr`, the cytotoxicity increase in [1] is 0.813% [at 15.8 µM]; in [3] it was -8.22% [at 15.8 µM]; in experiment [4] it was -1.67% [at 15.8 µM]; in experiment [10], -4.5% [at 15.8 µM]. Further, the cytotoxicity in [2] is -3.37% [at 15.8 µM]. Also, in experiment [5], the activity change, negative = cytotoxic was 2.39% [at 15.8 µM]. The results for the activity change, negative = cytotoxicity in [6], in experiment [7] and in experiment [9] were 6% [at 15.8 µM], 3.99% [at 15.8 µM] and 6.9% [at 15.8 µM], respectively. The activity change in [8] was 2.24% [at 15.8 µM, stronger effect = higher value].
Take `C[N+]1(C)CCC(=C(c2ccccc2)c2ccccc2)CC1`: the Potency result in experiment [1], in experiment [2], in experiment [3], in [4], in experiment [5] and in [6] was “inactive” each time. In addition, the Potency entry in [7], in [8], in experiment [9] and in experiment [10] was “inactive” throughout.
Take `C[C@@H]1C[C@H]2[C@@H]3CCC4=CC(=O)C=C[C@]4(C)[C@@]3(F)[C@@H](O)C[C@]2(C)[C@H]1C(=O)CO`: the Potency result in experiment [1], in experiment [2], in [3], in experiment [4], in experiment [5] and in [6] was “inactive” in each case. For the same molecule, the Potency result in experiment [7] and in [8] was “inactive” each time.
Turning to `CC(=O)Nc1ccc(N)cc1`, the Potency entry in experiment [1], in experiment [2], in [3], in experiment [4], in experiment [5] and in experiment [6] was “inactive” throughout. In addition, the Potency result in experiment [7], in experiment [8], in experiment [9] and in experiment [10] was “inactive” throughout.
For the molecule `CC(C)CCCC(=O)O`, the Potency entry in experiment [1], in experiment [2], in [3], in [4], in experiment [5] and in experiment [6] was “inactive” throughout. Besides, the Potency entry in experiment [7], in [8], in [9] and in experiment [10] was “inactive” in each case.
For the molecule `COC(=O)c1cc(Cl)ccc1NS(=O)(=O)C(F)(F)F`, the Potency entry in experiment [1], in experiment [2], in experiment [3], in experiment [4], in experiment [5] and in experiment [6] was “inactive” throughout. Moreover, the Potency entry in experiment [7], in experiment [8] and in experiment [9] was “inactive” in each case.
On to `CC(=O)CC(c1ccc([N+](=O)[O-])cc1)c1c(O)c2ccccc2oc1=O` (stereo not given), for which the Potency entry in experiment [1], in experiment [2], in experiment [3], in [4], in experiment [5] and in experiment [6] was “inactive” in each case. The Potency entry in experiment [7], in experiment [8] and in experiment [9] was “inactive” each time.
Take `CC(C)(C)C(=O)O`: the Potency entry in [1], in experiment [2], in experiment [3], in [4], in [5] and in [6] was “inactive” each time. Besides, the Potency result in experiment [7], in experiment [8] and in experiment [9] was “inactive” each time.
Turning to `CCCCCCOC(=O)CCCCCCCC(=O)OCCCCCC`, the Potency entry in experiment [1], in experiment [2], in [3], in experiment [4], in experiment [5] and in experiment [6] was “inactive” in each case. Further, the Potency entry in experiment [7] and in experiment [8] was “inactive” throughout.
Turning to `CCCOC(=O)c1ccc(C(=O)OCCC)nc1`, the Potency entry in experiment [1], in experiment [2], in experiment [3], in experiment [4], in experiment [5] and in experiment [6] was “inactive” in each case. Moreover, the Potency entry in [7], in experiment [8], in [9] and in [10] was “inactive” in each case.
For the molecule `CC(=O)N(c1onc(C)c1C)S(=O)(=O)c1ccc(N)cc1`, the Potency entry in experiment [1], in [2], in experiment [3], in experiment [4], in experiment [5] and in experiment [6] was “inactive” in each case. In addition, the Potency entry in [7], in experiment [8], in [9] and in experiment [10] was “inactive” each time.
In the case of `O=C(O)c1snc(Cl)c1Cl`, the Potency result in experiment [1], in experiment [2], in [3], in [4], in experiment [5] and in [6] was “inactive” each time. The Potency entry in [7] was “inactive”.
For `CC(CCO)CCc1ccccc1` (stereo not given), the Potency result in experiment [1], in experiment [2], in [3], in experiment [4], in [5] and in [6] was “inactive” in each case. Moreover, the Potency result in [7], in experiment [8] and in [9] was “inactive” each time.
With `COCC(O)CO` (stereo not given), the Potency result in experiment [1], in experiment [2], in experiment [3], in experiment [4], in experiment [5] and in [6] was “inactive” in each case. In addition, the Potency result in [7], in [8], in experiment [9] and in experiment [10] was “inactive” in each case.
As for `CCOC(=O)c1ccccc1C`, the Potency entry in experiment [1], in [2], in experiment [3], in experiment [4], in experiment [5] and in experiment [6] was “inactive” in each case. For the same molecule, the Potency result in experiment [7], in experiment [8], in experiment [9] and in experiment [10] was “inactive” each time.
Regarding `CC(CCc1ccc2c(c1)OCO2)NN` (stereo not given), the Potency result in experiment [1], in [2], in experiment [3], in experiment [4], in experiment [5] and in experiment [6] was “inactive” throughout. The Potency result in [7], in experiment [8] and in [10] was “inactive” each time.
On to `Cc1ccc(S)cc1`, for which the Potency entry in experiment [1], in experiment [2], in experiment [4], in [5], in [6] and in experiment [7] was “inactive” in each case. Moreover, the Potency result in [8] and in [10] was “inactive” each time. In experiment [3], the Potency was 17.4 µM (active).
For the molecule `CC(C)(O)c1ccccc1CC[C@@H](SCC1(CC(=O)O)CC1)c1cccc(/C=C/c2ccc3ccc(Cl)cc3n2)c1`, the Potency entry in experiment [1], in experiment [2], in experiment [3], in [4], in experiment [5] and in [6] was “inactive” each time. The Potency result in experiment [7], in [8] and in [10] was “inactive” in each case.
Regarding `CNC(=O)N(c1ccccc1)c1ccccc1`, the Potency entry in [1], in [2], in experiment [3], in experiment [4], in experiment [5] and in [6] was “inactive” throughout. The Potency result in experiment [7], in experiment [8], in [9] and in experiment [10] was “inactive” each time.
Consider `CC#N`, for which the Potency entry in [1], in [2], in experiment [3], in experiment [4], in experiment [5] and in [6] was “inactive” throughout. Besides, the Potency entry in experiment [7], in experiment [8] and in experiment [10] was “inactive” in each case.
